Assay outcomes: PubChem, National Center for Advancing Translational Sciences (NCATS)
A selection: hits, their analogues and other compounds. The true share with any hit is near 2.7%.
IP6K1 inh: Primary qHTS assay for small molecule inhibitors of Inositol hexaphosphate kinase 1 (IP6K1). Inositol hexakisphosphate kinase 1 (Homo sapiens), Q92551. IP6K1 kinase, ADP-Glo luminescence, 2 h; hits give low values. activity change, % (series mostly up to about 58 µM). hit rate 0.81% among 140,000; in the data active = activity change below about -25%
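ADP-Glo luminescence measures ADP made by human IP6K1 during a 2 h RT reaction with ATP/IP6 (mix at 1.3 mM/130 uM); top library doses 57.5 and 19.1 uM final.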
KDM5B inh: Primary screen for KDM5B Histone Demethylases FDH-coupled qHTS; Lysine-specific demethylase 5B (Homo sapiens), Q9UGL1; KDM5B demethylase, FDH-coupled NADH fluorescence (FDH is formaldehyde dehydrogenase); Potency, µM (top dose mostly 57.7 µM), hits mostly inhibitors; hit rate 2.6% among 220,000; active = well fitted inhibition curve with a large enough effect; inconclusive = small, poorly fitted or top-dose-only effect; inactive = no such curve, though single readings can be large or run the other way; note: nearly all actives have a fitted effect of over 70% in size
Target sequence (Q9UGL1 whole entry, looked up): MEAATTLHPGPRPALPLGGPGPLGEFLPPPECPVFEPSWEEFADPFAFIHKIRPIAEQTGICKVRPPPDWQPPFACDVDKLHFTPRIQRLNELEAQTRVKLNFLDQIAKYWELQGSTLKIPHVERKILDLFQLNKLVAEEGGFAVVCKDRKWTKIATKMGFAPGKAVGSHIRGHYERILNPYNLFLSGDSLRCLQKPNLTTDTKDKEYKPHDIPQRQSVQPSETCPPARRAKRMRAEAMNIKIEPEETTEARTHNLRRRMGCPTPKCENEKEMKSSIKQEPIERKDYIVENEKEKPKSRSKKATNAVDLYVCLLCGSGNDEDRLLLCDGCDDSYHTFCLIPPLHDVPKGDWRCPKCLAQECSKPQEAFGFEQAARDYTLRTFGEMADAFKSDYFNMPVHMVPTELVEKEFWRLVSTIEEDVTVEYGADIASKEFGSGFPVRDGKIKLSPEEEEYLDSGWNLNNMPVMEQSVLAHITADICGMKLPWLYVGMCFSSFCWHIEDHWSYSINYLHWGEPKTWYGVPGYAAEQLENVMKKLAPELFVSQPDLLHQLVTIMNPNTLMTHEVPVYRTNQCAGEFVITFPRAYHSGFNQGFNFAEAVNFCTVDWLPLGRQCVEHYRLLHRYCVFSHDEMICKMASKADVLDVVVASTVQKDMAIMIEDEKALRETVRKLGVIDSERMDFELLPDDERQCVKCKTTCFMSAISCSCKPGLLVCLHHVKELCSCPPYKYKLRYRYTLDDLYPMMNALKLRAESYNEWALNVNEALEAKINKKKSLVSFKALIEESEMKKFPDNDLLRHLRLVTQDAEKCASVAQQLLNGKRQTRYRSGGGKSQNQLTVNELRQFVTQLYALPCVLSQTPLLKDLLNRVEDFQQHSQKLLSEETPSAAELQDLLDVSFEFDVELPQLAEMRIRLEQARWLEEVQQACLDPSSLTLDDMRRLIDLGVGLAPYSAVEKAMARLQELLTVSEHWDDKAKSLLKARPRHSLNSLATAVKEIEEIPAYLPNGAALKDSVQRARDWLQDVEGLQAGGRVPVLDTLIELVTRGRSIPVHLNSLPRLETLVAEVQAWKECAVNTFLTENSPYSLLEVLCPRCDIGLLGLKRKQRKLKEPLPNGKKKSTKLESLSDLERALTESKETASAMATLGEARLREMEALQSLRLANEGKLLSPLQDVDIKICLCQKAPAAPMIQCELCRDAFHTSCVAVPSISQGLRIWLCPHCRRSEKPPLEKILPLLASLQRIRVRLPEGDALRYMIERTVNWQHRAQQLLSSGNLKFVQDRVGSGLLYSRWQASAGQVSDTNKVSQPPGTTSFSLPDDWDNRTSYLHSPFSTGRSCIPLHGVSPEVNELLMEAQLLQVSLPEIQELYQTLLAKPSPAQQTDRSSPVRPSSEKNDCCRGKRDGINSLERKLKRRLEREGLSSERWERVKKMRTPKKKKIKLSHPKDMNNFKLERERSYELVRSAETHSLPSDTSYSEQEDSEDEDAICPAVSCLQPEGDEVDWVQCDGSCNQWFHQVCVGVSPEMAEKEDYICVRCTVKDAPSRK
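Here, H3K4me3 peptide (12.5 µM in substrate mix) is demethylated by KDM5BΔAP, 200 nM final, after 10 min compound exposure. Formaldehyde product is coupled through FDH (0.25 U/mL in mix) to NADH fluorescence; 30-min ΔRFU feeds dose-response curves.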
A number is an active result; 0 = inactive; ? = inconclusive; - = no result shown; ! = not active in a repeat.

SMILES	IP6K1 inh	KDM5B inh
CC/C=C(/C)C(=O)N1CCCC(C(=O)NCC2CC2)C1 (configuration not stated)	-	0
O=C1NC2(CCCN(Cc3ccc(OC(F)(F)F)cc3)C2)COc2ccccc21 (configuration not stated)	0	35µM
CC(C)c1ccc(-c2nc3c([nH]2)c(=O)n(C)c(=O)n3C)cc1	-	0
Cc1ccc(C(CNc2oc(CC(C)C)nc2C#N)N2CCOCC2)cc1 (configuration not stated)	-	0
CN(Cc1ccco1)C(=O)c1ccc(-c2ccc(N3CCCCCC3)nc2)cc1	0	28µM
O=C(c1cn2cc(-c3ccc(F)cc3)sc2n1)N1CCOCC1	0	-
Cc1nn(-c2ccccc2)c2c1C(C)N(CC1CN(C(=O)c3ccccc3Cl)C1)C2=O (configuration not stated)	0	-
COc1ccc2[nH]c(=O)c(CCC(=O)NCCCN3CCCC(C)C3)cc2c1 (configuration not stated)	0	32µM
O=C(NCCc1cccc(F)c1)C1CC(=O)N(c2n[nH]c3ccccc23)C1 (configuration not stated)	0	22µM
Cn1ncc2c(C(=O)NCc3cccc(Cl)c3)cc(-c3ccc(F)cc3)nc21	0	-
COCCN1CCNc2cc(Nc3cccc(OC)c3)ncc2C1	0	?
O=C(Nc1ccccc1)c1cc2n(n1)CC(c1ccc3c(c1)OCO3)OC2 (configuration not stated)	0	?
COc1ccc(NC(=O)C2CCCN(S(=O)(=O)c3ccc4[nH]c(=O)ccc4c3)C2)cc1OC (configuration not stated)	0	?
CNC(=O)C1CCN(C(=O)c2ccc(-c3ncc4cnc(-c5ccccc5)cn34)cc2)CC1	0	22µM
Cn1ccc(NC(=O)c2ccc(-c3ncc4cnc(-c5cccc(F)c5)cn34)cc2)n1	0	?
O=C1CC2(CCN(C(=O)c3ccccn3)CC2)Oc2ccccc21	0	31.6µM
COc1ccccc1CC(=O)NCc1nnc2cc(-c3nc(C4CC4)no3)ccn12	0	?
CN(C)C[C@@H]1CN(Cc2ccccn2)C[C@H]1NC(=O)c1ccc(Cl)cc1	0	0
CCCc1noc(-c2cccn3c(CNC(=O)c4ccc(Cl)cc4)nnc23)n1	0	?
CN(C)C[C@@H]1CN(c2ncccn2)C[C@H]1NC(=O)c1ccccc1C(F)(F)F	0	22µM
Cc1ccc(C(=O)N2CCCn3cc(-c4ccccc4)nc32)cn1	0	?
Cc1nc(CCC(=O)NCc2cc(Cl)cc3c(C)c(-c4ccccc4)[nH]c23)n[nH]1	0	25.1µM
Cc1ccn2c(=O)cc(CN3CC[C@@H]4[C@@H](CCC(=O)N4CCC(C)C)C3)nc2c1	0	28µM
CSCCNC(=O)C1CCCN(c2nccc(Nc3ccccc3F)n2)C1 (configuration not stated)	0	-
CCOC(=O)CSc1nc(-c2ccc(F)cc2)cc(C(F)(F)F)c1C#N	0	?
SMILES	IP6K1 inh	KDM5B inh
O=c1c2c(nc3cc(-c4ccccc4)[nH]n13)CCN(S(=O)(=O)c1ccccc1Cl)C2	0	?
O=C(O)C1CCN(C(=O)c2ccoc2)CC1	-	0
COc1ccc(C(=O)N2CCc3ccc(C(=O)NCc4ccccc4)cc32)cc1	0	0
CC(C)Cc1nc2nccc(-c3ccco3)n2n1	0	25µM
O=C1NC2(CCCN(C(=O)c3ccccn3)C2)Oc2ccccc21 (configuration not stated)	0	0
CC(=O)c1ccc(NS(=O)(=O)c2cc(-c3nc(-c4ccc(Cl)cc4)no3)sc2C)cc1	-	0
Cc1ccc(C(C)C)c(OC(=O)c2ccc(-c3ccccc3)cc2)c1	-	0
Cc1ccc(S(=O)(=O)N2CCCC(CCC(=O)N3CCCCC3)C2)cc1 (configuration not stated)	0	0
CC(C)NC(=O)c1cc(-c2ccccc2)nc2c1cnn2C	0	-
CCCC1C(c2ccccc2)NC(c2ccccc2)CC1(O)Cc1ccccc1 (configuration not stated)	-	0
COc1ccc(CN(Cc2ccco2)C(=O)c2cc(=O)c3ccccc3o2)cc1	-	0
C[C@H](C(=O)N1CCCC1)[C@@H]1CC[C@@]2(C)Cc3sc(-c4ccsc4)nc3[C@@H](C)[C@@H]2[C@H]1O	0	?
COc1ccc(-c2cc(C(=O)NCc3c(C)cc(C)[nH]c3=O)c3c(c2)N(C(C)C)CCO3)cc1	0	32µM
CC(C)CCNC(=O)C1(CCO)CCN(c2ncccn2)C1 (configuration not stated)	0	25.1µM
CCc1cccc(NC(=O)Cn2c(N(C)Cc3ccccc3)nc(C)cc2=O)c1	0	25.1µM
C=CCN1CC2(CCC1=O)CCN(C(=O)[C@H](N)c1ccccc1)CC2	0	0
Cc1noc(C)c1-c1cc2c(cc(C)n2C)c(Nc2ccncn2)n1	0	0
COc1cccc(CN2CCC3(COc4ccccc4C(=O)N3)C2)c1 (configuration not stated)	0	?
CCC(C)NC(=O)C(C)NC(=O)NCCNC(=O)C1CC1 (configuration not stated)	-	0
N#Cc1cccc(Oc2ccc(F)cc2)c1C#N	-	0
CCCNC(=O)C1(CCO)CCN(c2ncccn2)C1 (configuration not stated)	0	?
Cc1nc(C(=O)O)ccc1C#N	-	0
CC(C)c1cccc(NC(=O)c2cc3n(n2)CC(c2ccc4c(c2)OCO4)OC3)c1 (configuration not stated)	0	?
O=C(CNc1nc(-c2ccccc2)nc2ccccc12)NC1CC1	-	0
CCc1ccc(CCC(=O)NNc2cccc(Cl)c2)cc1	-	0
SMILES	IP6K1 inh	KDM5B inh
Cc1nnnn1-c1cccc(-c2nc(C3CCOC3)no2)c1 (configuration not stated)	0	0
COC(=O)c1cc(NC(=O)c2ccc3c(c2)CCC3)cc(C(=O)OC)c1	-	0
O=C(NC1CCCN(c2ccc3nnc(-c4ccccc4)n3n2)C1)c1ccccc1 (configuration not stated)	0	-
CN(C)C[C@@H]1CN(c2ncccn2)C[C@H]1NS(=O)(=O)c1cccnc1	0	25µM
CN1CCOC[C@H]2CCN(C(=O)c3ccco3)C[C@H]21	0	0
O=Cc1cccn1-c1cccc(Cl)c1	-	0
O=C(NCc1cccnc1)c1ccc2c(c1)n(Cc1ccccc1)c(=O)c1ccnn12	0	28µM
COCCN1CCCCCC(O)c2cc(C(=O)NCC3CC3)ccc21 (configuration not stated)	0	?
CC(=O)N1CCCC2(C1)CN(C)c1ccc(C(=O)NCC3CC3)cc12 (configuration not stated)	0	28µM
CCC/C(=N\NC(=O)c1ccc(C(C)(C)C)cc1)c1ccccc1	-	0
COc1ccc(-c2cc(-c3c(C)noc3C)cc3c2C(=O)N(C)C3)cn1	0	32µM
Cc1ccccc1CN1Cc2nc(-c3c(C)noc3C)ccc2OCC1=O	0	35µM
CCn1c(CO)nnc1C1CC(NC(=O)c2cnc3sccn3c2=O)C1 (configuration not stated)	0	28µM
O=C1COc2ccc(-c3ccc4c(c3)OCO4)nc2CN1Cc1ccc(C(F)(F)F)cc1	0	32µM
CCOc1ccccc1CNC(=O)C1CCN(C(=O)N2CC(CC)Oc3ccccc32)CC1 (configuration not stated)	-	0
COc1ccc(C(=O)N2CCCN(c3nccc(Nc4ccc(C)cc4)n3)C2)cc1	0	-
Cn1nnnc1C1CCCN(C(=O)c2ccc3cc[nH]c3c2)C1 (configuration not stated)	0	20µM
COc1ccc(-c2cc3c(=O)n(CCNC(=O)c4n[nH]c5c4CCCC5)ccn3n2)cc1	0	?
COc1ccc(NC(=O)N2CC[C@@H](CC(=O)O)[C@@H](CC3=NCCc4cc(OC)c(OC)cc43)C2)cc1	0	35.5µM
CCN(CC)S(=O)(=O)c1ccc(C(=O)Nc2ccc(C)cc2Br)cc1	-	0
O=C(N[C@H]1CC[C@H](Nc2nccc(-c3cccnc3)n2)C1)c1ccc(O)cc1	0	20µM
